10 compounds from PubChem BioAssay can be followed below.

Assay [1] relates to XIP peptide (Xip251-270) binding. Briefly: XIP fragment 251-270 binding compounds – biochemical, small-molecule microarray, fluorescence 635/667 nm, 0.1 µg/mL protein, primary screen (AID 1182). Conditions: fluorescent protein binding, 635 nm, higher = more signal, called active from +8 up or from −8 down.
Assay [2] relates to XIP peptide (Xip251-270). Description: compounds binding XIP fragment 251-270 – biochemical, small-molecule microarray, fluorescence 635/667 nm, 0.5 µg/mL protein, primary screen (AID 1183). Conditions: fluorescence 635 nm, higher = more signal.
The nature of assay [3]: blood-stage malaria parasite viability loss – strain 3D7, DAPI fluorescence, 100 nL, primary screen (AID 1184).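 Also: parasites grown inside human red blood cells in medium with human serum.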 Conditions: P. falciparum 3D7 growth, 3 d, higher = more signal.
In assay [4] the target is Homeobox protein Hox-A13 (Mus musculus) (UniProt Q62424). Briefly: disruptors of Hoxa13 oligonucleotide interaction – biochemical, fluorescence polarization, labeled oligonucleotide, primary screen (AID 1185). Conditions: Hoxa13:DNA binding, 15 min, higher = more signal, called active from +8 up or from −8 down. (In general: In fluorescence polarisation assays a small probe gives low polarisation when free and higher when bound to something large.)

Assay [5] is described as follows: blockers of DNA damage checkpoint Chk1 activation – imaging, HeLa, hydroxyurea, phospho-Chk1 antibody, percent positive cells, primary screen (AID 1186). The settings on record: hydroxyurea-induced phospho-Chk1 immunofluorescence imaging, higher = more signal.
A short description of assay [6]: blockers of DNA damage checkpoint Chk1 activation – imaging, HeLa, hydroxyurea, phospho-Chk1 nuclear intensity, primary screen (AID 1187). Conditions: hydroxyurea-induced phospho-Chk1 immunofluorescence imaging, higher = more signal.

Active and inactive are the calls of the source. Unless noted, no rule for the calls is given here.

Sequence of Homeobox protein Hox-A13 (Mus musculus) (Q62424 whole entry, looked up): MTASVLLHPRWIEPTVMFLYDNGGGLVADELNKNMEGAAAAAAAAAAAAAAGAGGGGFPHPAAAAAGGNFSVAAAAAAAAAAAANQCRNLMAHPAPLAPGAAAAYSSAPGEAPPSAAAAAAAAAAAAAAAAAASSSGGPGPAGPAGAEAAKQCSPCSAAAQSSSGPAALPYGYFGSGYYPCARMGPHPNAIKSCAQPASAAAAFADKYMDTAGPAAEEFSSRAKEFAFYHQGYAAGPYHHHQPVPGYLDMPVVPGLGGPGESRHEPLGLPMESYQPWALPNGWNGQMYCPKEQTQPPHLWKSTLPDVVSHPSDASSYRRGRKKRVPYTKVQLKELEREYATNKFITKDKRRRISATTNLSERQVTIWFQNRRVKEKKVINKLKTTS

`[N-]=[N+]=NCc1ccccc1C[C@]1(C(=O)NCc2ccccc2)N=C(c2ccc(OCCCO)cc2)O[C@H]1c1ccccc1N=[N+]=[N-]`: the values for the composite z-score in assay [1] and in assay [2] were -0.649 (inactive) and 0.344, respectively. In addition, the z-score is -2.52 in assay [3], 0.378 (inactive) in assay [4], -0.278 (inactive) in assay [5] and -0.2 (inactive) in assay [6].
As for `CCCC[C@@H](O)C1=C(C)C[C@H]2C(=O)N(Cc3ccccc3)C(=O)[C@H]2[C@H]1CO`, the composite z-score in assay [1] is -0.38 (inactive); in assay [2], 0.576. Further, the z-score was -0.224 in assay [3], -3.33 (inactive) in assay [4], 0.391 (inactive) in assay [5] and 0.984 (inactive) in assay [6].
Consider `COCCOC(=O)N1C(=O)[C@@]2(c3cc(C#CC4(O)CCCCCC4)ccc31)[C@H](C(=O)N1CCN(c3ncccn3)CC1)[C@H]1C(=O)O[C@H](c3ccccc3)[C@H](c3ccccc3)N1[C@@H]2c1ccc(OCCO)cc1`, for which the composite z-score in assay [1] was -0.128 (inactive); in assay [2], 0.835. The z-score in assay [3] was -2.34; in assay [4], 0.821 (inactive); in assay [5], 0.124 (inactive); in assay [6], 0.204 (inactive).
With `O=C(CS)NCCCCCNC(=O)[C@H]1C[C@H]2C(=O)N3CCC[C@H]3C(=O)N2[C@H]1c1cccc(OCCO)c1`, the composite z-score in assay [1] was 0.81 (inactive); in assay [2] it was 0.887. Besides, the z-score in assay [3] was -0.718; in assay [4], -3.04 (inactive); in assay [5], -0.58 (inactive); in assay [6] it was -0.281 (inactive).
Consider `C=CCOC(=O)[C@H]1[C@@H]2C(=O)O[C@@H](c3ccccc3)[C@@H](c3ccccc3)N2[C@@H](c2ccc(OCCOC(=O)[C@H]3C[C@H]4C(=O)N[C@@H](Cc5ccccc5)C(=O)N4[C@H]3c3ccc(O)cc3)cc2)[C@]12C(=O)Nc1ccccc12`, for which the composite z-score in assay [1] is 2.32 (inactive); in assay [2], 0.823. The z-score in assay [3] is -1.62; in assay [4], 1.08 (inactive); in assay [5], 0.464 (inactive); in assay [6] it was 0.685 (inactive).
Consider `COCCCNC(=O)[C@@]1(Sc2ccc(C)cc2)CC(=O)N(Cc2ccccc2)[C@@H]1c1ccc(CO)cc1I`, for which the results for the composite z-score in assay [1] and in assay [2] were -0.453 (inactive) and 0.423, respectively. In addition, the z-score was -0.0893 in assay [3], -2.08 (inactive) in assay [4], 0.442 (inactive) in assay [5] and 1.03 (inactive) in assay [6].
As for `CC(C)C[C@@H]1NC(=O)[C@H]2C[C@@H](C(=O)NCCCCCCN(C)C)[C@@H](c3cccc(OCCO)c3)N2C1=O`, the composite z-score in assay [1] was 2.09 (inactive); in assay [2], 0.905. In addition, the z-score in assay [3] was 0.063; in assay [4], -4 (inactive); in assay [5] it was -0.111 (inactive); in assay [6] it was 0.186 (inactive).
For the compound `CCOc1ccc(N2C(=O)/C(=C/C=C/c3ccccc3OC)S(=O)(=O)C2c2cccc([N+](=O)[O-])c2)cc1` (stereo not given), the composite z-score in assay [1] is -0.735 (inactive); in assay [2] it was -0.299. For the same compound, the z-score is 0.418 in assay [3], 1.37 (inactive) in assay [4], -0.322 (inactive) in assay [5] and -0.16 (inactive) in assay [6].
Regarding `C=CCNC(=O)[C@H]1[C@@H]2C(=O)O[C@@H](c3ccccc3)[C@@H](c3ccccc3)N2[C@@H](c2ccc(O)cc2)[C@]12C(=O)N(C(=O)OCCOC)c1ccc(C#CC3=CCCCC3)cc12`, the composite z-score is 0.514 (inactive) in assay [1] and 0.834 in assay [2]. The z-score was -0.919 in assay [3], -0.216 (inactive) in assay [4], -0.411 (inactive) in assay [5] and -0.376 (inactive) in assay [6].
Regarding `CC(C)(C)N1CC=CC23O[C@@H]4C=CCCOC(=O)C4[C@H]2C(=O)N(CCCCCO)[C@@H]3C1=O` (stereo not given in full), the composite z-score in assay [1] was 0.615 (inactive); in assay [2] it was 0.12. Also, the z-score in assay [3] is 0.519; in assay [4] it was -4.56 (inactive); in assay [5], -1.05 (inactive); in assay [6], -1.13 (inactive).
